{"source": "PubChem BioAssay AID2284063", "about": "(EPA ToxCast)", "note": "Results filed as inconclusive are left out. Calls of active or inactive are those of the source. Rule for the calls: active = hit-call score of the fitted dose curve at least 0.9, where 1 is the maximum; inactive = score below 0.9."}
{"target": "human BTK TK Kinase, BTK (gene 695) (UniProt Q06187)", "sequence (Q06187 whole entry, looked up)": "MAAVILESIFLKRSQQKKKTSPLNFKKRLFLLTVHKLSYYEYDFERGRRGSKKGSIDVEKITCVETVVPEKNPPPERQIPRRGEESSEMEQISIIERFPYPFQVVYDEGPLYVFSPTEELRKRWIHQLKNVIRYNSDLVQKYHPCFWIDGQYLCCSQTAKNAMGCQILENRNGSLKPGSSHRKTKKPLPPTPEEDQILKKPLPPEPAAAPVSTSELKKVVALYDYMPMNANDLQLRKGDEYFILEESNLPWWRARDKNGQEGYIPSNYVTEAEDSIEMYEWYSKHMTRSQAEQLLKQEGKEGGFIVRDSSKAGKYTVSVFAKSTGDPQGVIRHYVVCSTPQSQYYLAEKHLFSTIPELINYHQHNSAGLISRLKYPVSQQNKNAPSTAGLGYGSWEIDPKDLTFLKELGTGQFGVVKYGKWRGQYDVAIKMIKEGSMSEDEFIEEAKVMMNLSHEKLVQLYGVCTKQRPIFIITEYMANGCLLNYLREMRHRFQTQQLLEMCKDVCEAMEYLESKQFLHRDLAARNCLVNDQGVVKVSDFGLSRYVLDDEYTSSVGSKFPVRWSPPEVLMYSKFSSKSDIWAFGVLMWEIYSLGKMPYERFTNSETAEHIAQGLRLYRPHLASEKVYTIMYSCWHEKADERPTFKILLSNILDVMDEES", "test": "ERF_TW_ENZ_hBTK: Eurofins (ERF) Enzymatic Radiometric [10 uM ATP] LeadHunter Assay for human BTK TK Kinase", "method": "ERF_TW_ENZ_hBTK is a biochemical, single-readout assay that uses extracted gene-proteins in a cell-free assay. Measurements were taken 0.5 hour after chemical dosing in a 96-well plate. See BTK Human TK Kinase Enzymatic Radiometric Assay [10 uM ATP], Panlabs.ERF_TW_ENZ_hBTK is an assay component calculated from the ERF_TW_ENZ_hBTK assay. It is designed to measure enzyme activity using a type of enzyme reporter as detected by scintillation counting with radiometry technology.Data from the assay component ERF_TW_ENZ_hBTK was analyzed at the assay endpoint, ERF_TW_ENZ_hBTK, in the positive analysis fitting direction relative to DMSO as the negative control and baseline of activity. Using a type of enzyme reporter, loss-of-signal activity can be used to understand changes in enzymatic activity as they relate to gene BTK. To generalize the intended target to other relatable targets, this assay endpoint is annotated to the kinase intended target family, where the subfamily is tyrosine kinase (tk).\nHuman recombinant protein kinase BTK expressed in insect Sf21 cells is used. Test compound and/or vehicle is preincubated with 200 ng/ml enzymedouble dagger in modified HEPES buffer pH 7.4 for 15 minutes at 37C. […] An aliquot is removed and counted to determine the amount of [32P]Poly(Glu:Tyr) formed. […]"}
{"smiles": "O=C(/C=C/c1ccc(O)cc1)CC(=O)/C=C/c1ccc(O)cc1", "AC50": "6.13 µM (active)"}
